Here are results for one molecule from PubChem BioAssay AID2284172 (EPA ToxCast).

The source made the active and inactive calls. How the source made its calls: active means hit-call score of the fitted dose curve at least 0.9, where 1 is the maximum; inactive means score below 0.9.

The assay concerns the target Voltage-dependent L-type calcium channel subunit alpha-1C (Rattus norvegicus) (UniProt P22002). Description: ERF_FR_IC_rCACNA1C_Dihydropyridine: Eurofins (ERF) Calcium Ion Channel Binding (Dihydropyridine Site) LeadHunter Assay for rat Cav1.2 (L-type), conducted at France lab site. The procedure:
ERF_FR_IC_rCACNA1C_Dihydropyridine is a biochemical, single-readout assay that uses extracted gene-proteins in a cell-free assay. Measurements were taken 1.5 hour after chemical dosing in a 96-well plate. See Cav1.2 (L-type) Rat Calcium Ion Channel Binding (Dihydropyridine Site) Assay, Cerep.ERF_FR_IC_rCACNA1C_Dihydropyridine is an assay component calculated from the ERF_FR_IC_rCACNA1C_Dihydropyridine assay. It is designed to measure radioligand binding using a type of binding reporter as detected by scintillation counting with radiometry technology.Data from the assay component ERF_FR_IC_rCACNA1C_Dihydropyridine was analyzed at the assay endpoint, ERF_FR_IC_rCACNA1C_Dihydropyridine, in the positive analysis fitting direction relative to DMSO as the negative control and baseline of activity. Using a type of binding reporter, loss-of-signal activity can be used to understand changes in binding as they relate to gene CACNA1C. To generalize the intended target to other relatable targets, this assay endpoint is annotated to the ion channel intended target family, where the subfamily is voltage gated (Calcium).
Rat brain cells are incubated for 90 minutes at room temprature with [3H]nitrendipine (0.25 nM) ligand and Nitrendipine as control inhibitor. Test Sample Requirements: Minimum for 1) Screen: 60 ul of 10 mM stock -OR- 1 mg (pre-weighed) for 10 uM final testing. […]

Voltage-dependent L-type calcium channel subunit alpha-1C (Rattus norvegicus), sequence (P22002 whole entry, looked up): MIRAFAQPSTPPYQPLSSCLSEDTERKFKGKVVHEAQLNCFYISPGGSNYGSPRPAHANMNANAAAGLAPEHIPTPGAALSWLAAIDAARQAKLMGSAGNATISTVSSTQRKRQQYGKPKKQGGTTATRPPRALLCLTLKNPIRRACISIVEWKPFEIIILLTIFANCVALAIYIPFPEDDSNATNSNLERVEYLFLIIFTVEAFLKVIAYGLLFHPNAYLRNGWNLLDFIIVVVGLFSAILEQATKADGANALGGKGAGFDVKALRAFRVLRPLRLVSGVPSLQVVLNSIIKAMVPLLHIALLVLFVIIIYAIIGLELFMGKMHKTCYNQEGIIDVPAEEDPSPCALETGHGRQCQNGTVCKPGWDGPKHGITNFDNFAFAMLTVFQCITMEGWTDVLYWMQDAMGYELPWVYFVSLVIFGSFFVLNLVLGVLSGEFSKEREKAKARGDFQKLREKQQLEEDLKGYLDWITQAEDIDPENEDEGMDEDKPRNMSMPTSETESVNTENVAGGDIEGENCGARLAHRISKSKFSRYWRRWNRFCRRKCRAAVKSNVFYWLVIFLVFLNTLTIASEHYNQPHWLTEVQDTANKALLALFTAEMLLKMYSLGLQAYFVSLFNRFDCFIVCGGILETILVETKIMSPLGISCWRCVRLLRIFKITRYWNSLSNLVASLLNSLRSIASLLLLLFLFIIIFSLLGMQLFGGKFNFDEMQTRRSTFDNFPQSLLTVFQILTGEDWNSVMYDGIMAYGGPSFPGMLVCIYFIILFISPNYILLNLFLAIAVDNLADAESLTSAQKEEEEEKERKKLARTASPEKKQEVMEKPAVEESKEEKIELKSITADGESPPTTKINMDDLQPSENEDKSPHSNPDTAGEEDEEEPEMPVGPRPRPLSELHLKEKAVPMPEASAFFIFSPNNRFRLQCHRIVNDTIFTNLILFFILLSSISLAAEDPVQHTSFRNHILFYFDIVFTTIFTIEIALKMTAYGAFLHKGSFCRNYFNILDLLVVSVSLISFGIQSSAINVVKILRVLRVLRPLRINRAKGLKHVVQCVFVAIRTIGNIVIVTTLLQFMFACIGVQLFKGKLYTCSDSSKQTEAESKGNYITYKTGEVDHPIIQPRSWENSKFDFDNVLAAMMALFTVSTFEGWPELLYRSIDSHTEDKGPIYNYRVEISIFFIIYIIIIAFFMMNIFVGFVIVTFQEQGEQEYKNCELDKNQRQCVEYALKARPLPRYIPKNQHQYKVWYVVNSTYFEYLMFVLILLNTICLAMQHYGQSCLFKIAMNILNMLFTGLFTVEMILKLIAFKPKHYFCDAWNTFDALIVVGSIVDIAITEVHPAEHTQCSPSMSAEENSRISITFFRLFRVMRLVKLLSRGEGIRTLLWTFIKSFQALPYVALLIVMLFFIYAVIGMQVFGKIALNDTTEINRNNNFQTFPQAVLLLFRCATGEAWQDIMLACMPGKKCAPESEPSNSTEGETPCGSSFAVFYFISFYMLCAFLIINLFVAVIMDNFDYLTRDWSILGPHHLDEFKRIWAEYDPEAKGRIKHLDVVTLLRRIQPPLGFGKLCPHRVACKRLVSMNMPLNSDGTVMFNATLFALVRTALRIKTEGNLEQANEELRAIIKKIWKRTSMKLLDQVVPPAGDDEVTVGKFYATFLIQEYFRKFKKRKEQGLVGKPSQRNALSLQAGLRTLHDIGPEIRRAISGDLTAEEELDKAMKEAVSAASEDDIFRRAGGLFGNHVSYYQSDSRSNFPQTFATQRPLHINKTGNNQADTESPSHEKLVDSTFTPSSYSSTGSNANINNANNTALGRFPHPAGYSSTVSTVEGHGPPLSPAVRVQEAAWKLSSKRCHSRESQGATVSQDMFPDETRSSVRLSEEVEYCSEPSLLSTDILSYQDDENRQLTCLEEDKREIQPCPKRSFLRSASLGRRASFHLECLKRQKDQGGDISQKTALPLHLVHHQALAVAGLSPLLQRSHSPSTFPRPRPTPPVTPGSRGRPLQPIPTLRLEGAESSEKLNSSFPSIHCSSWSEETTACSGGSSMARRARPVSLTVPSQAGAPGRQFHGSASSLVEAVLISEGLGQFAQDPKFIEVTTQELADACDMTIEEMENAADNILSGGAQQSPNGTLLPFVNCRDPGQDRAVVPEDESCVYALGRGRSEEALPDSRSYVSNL

`COc1cc(CCC(=O)CC(=O)CCc2ccc(O)c(OC)c2)ccc1O`: the AC50 was 3.16 µM (active).

What is called AC50 is the concentration giving half of the maximal activity seen.
